Screening results (PubChem)
DSG3 Ab inh = human desmoglein-3 autoantibody binding inhibition; binding (percent of control), % at 10 µM; P32926; DSG3-coupled beads, scFv-anti-DSG3-GFP binding, flow cytometry; hits give low values; 310,000 tested, 0.48% active; AID 588358;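 active = binding more than 3 SD below its plate's average and above zero; inconclusive = below that plate limit but binding exactly zero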;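 also: hits lower antibody fragment binding to DSG3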
Target sequence (P32926 whole entry, looked up, the tested form may be a part): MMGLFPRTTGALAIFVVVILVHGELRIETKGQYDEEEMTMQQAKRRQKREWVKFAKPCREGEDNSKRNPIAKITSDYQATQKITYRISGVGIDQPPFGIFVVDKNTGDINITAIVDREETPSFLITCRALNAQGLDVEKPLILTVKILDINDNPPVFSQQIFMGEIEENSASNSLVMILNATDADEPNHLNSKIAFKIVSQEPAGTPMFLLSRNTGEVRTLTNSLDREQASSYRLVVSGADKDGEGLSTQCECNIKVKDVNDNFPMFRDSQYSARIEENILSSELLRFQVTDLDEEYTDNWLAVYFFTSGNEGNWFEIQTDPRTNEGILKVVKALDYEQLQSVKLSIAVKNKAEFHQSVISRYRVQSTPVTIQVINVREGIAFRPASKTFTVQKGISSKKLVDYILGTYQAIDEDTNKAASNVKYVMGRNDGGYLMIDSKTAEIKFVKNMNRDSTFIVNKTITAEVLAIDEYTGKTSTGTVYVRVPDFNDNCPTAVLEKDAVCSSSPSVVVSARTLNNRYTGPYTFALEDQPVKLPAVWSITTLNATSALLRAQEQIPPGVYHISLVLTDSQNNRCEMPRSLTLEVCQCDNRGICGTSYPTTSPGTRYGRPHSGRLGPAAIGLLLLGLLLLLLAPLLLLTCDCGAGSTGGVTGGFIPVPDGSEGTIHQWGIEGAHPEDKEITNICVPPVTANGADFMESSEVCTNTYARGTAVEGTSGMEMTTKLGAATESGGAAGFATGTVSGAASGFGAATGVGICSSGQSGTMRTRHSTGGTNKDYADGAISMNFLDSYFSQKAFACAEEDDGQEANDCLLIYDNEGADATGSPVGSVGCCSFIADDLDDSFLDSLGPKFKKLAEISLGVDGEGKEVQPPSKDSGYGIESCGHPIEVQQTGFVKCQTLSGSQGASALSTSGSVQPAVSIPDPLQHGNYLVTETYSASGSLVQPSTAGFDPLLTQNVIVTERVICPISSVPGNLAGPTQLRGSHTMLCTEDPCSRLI
MEP2 TOR yeast = yeast TOR pathway MEP2-GFP modulation | S. cerevisiae MEP2-GFP strain, flow cytometry GFP, 3 h; 100% = DMSO control level | GFP response vs DMSO, % at 10 µM | 330,000 tested, 0.51% active;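 active = GFP response versus DMSO above a set limit, roughly screen mean plus 3 SD, cut at about 180% in these data; inconclusive = fewer than 70 cells counted for a yeast strain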;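 also: median GFP fluorescence of the barcode-gated MEP2-GFP cells per well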
LAP4 TOR yeast = yeast TOR pathway LAP4-GFP modulation. S. cerevisiae LAP4-GFP multiplex, flow cytometry GFP, 3 h; median GFP as percent of DMSO wells. GFP response vs DMSO, % at 10 µM. 320,000 tested, 0.34% active. AID 2023;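 active = GFP response vs DMSO above a set limit, about the screen mean plus 3 SD, cut at about 150% in these data; inconclusive = under 70 cell events counted for the yeast strain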
CIT2-GFP yeast = alters CIT2-GFP fluorescence in TOR pathway yeast screen. S. cerevisiae CIT2-GFP strain, flow cytometry, 3 h; 100 means same as DMSO wells. GFP response vs DMSO, % at 10 µM. 320,000 tested, 0.065% active;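 active = GFP response relative to DMSO above a set limit, near the screen mean plus 3 SD, cut at about 150% in these data; inconclusive = Fewer than 70 cells measured for a yeast strain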;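 also: ratio of well median GFP fluorescence to mean of DMSO wells on the plate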
RPL19A-GFP yeast = modulators of TOR pathway RPL19A-GFP in S. cerevisiae | S. cerevisiae RPL19A-GFP strain, flow cytometry, 3 h; hits give low values | percent response vs DMSO, % at 10 µM | 330,000 tested, 0.3% active | AID 2025;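 active = percent response vs DMSO below 50%; inconclusive = fewer than 70 events counted for the yeast strain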;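 also: median channel GFP fluorescence of the barcoded RPL19A-GFP strain; ratio of sample median GFP to plate DMSO average so 100% = DMSO; lower means less RPL19A-GFP as with rapamycin TOR inhibition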
AGP1 TOR yeast = alters AGP1-GFP fluorescence in TOR pathway yeast screen. 320,000 tested, 0.02% active. S. cerevisiae AGP1-GFP multiplex flow cytometry, 3 h; GFP as percent of DMSO wells. GFP response vs DMSO, % at 10 µM;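 active = GFP response relative to DMSO above a set limit, near screen average plus 3 SD, cut at about 150% in these data; inconclusive = fewer than 70 cells counted for the yeast strain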;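 also: median GFP channel fluorescence of the gated AGP1 strain per well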
An asterisk follows results filed as active; i = inactive; ? = inconclusive; nt = not tested or not shown; + = active, no number; [ ] = remark or other dose. Sampled rows, rich in hits. Any-hit rate of the full collection: about 1.2%.

SMILES	DSG3 Ab inh	MEP2 TOR yeast	LAP4 TOR yeast	CIT2-GFP yeast	RPL19A-GFP yeast	AGP1 TOR yeast
COc1cccc(CC(NC(C)=O)C(=O)NC2CCN(c3nnnn3-c3ccccc3)CC2)c1 (configuration not stated)	nt	102	98	109	100	108
CCc1ccc(S(=O)(=O)c2nnn3c2nc(N2CCOCC2)c2ccccc23)cc1	?	90	96	98	96	98
Cc1ccc(SCC(=O)OCC(=O)NC2(C#N)CCCCC2)cc1	99	99	84	86	104	86
Cc1ccc(N2C(=O)c3cccc4c([N+](=O)[O-])ccc(c34)C2=O)c2cccnc12	99	104	116	92	100	89
c1ccc(-c2csc3ncnc(N4CCN(Cc5ccc6c(c5)OCO6)CC4)c23)cc1	?	103	88	102	99	94
COc1ccc(OC)c(N(CC(=O)NC2CCCC2)S(=O)(=O)c2ccc(OC)c(OC)c2)c1	104	94	98	97	99	95
O=c1oc2ccccc2c2c1C(c1ccc(Cl)cc1)Nc1ccc3ccccc3c1-2 (configuration not stated)	93	159	91	?	39*[may fluoresce violet]	71
Cc1ccc(-n2ncc(C#N)c2/N=C/N2CCOCC2)cc1	95	103	97	nt	101	100
COc1ccnc(Oc2ccc(Cl)cc2)c1C#N	102	103	104	100	100	101
COc1ccccc1NC(=O)C1CCN(S(=O)(=O)c2cccs2)CC1	101	+[may fluoresce green]	+[may fluoresce green]	+[may fluoresce green]	i	+[may fluoresce green]
CCOC(=O)Cn1nc(-c2ccc(Cl)cc2)ccc1=O	101	99	98	94	96	nt
O=C(Cc1cccc2ccccc12)Nc1ccccc1	100	235*[may fluoresce violet]	57	?	46*[may fluoresce violet]	?
NC(=O)c1cc2ccc(O)cc2oc1=NCc1ccccc1	91	149	91	?	47*[may fluoresce violet]	nt
O=C(c1ccccc1)N1CCN(C(=O)c2cc3ccccc3oc2=O)CC1	90	?	?	?	28*[may fluoresce violet]	?
O=C(/C=C/c1ccc(-c2cccc([N+](=O)[O-])c2)o1)N1CCOCC1	86*	101	106	102	100	101
CCc1ccccc1NC(=O)C(C#N)Cc1cccnc1 (configuration not stated)	100	209*[may fluoresce violet]	93	?	61	?
CN1/C(=C/C=C/c2n(C)c3cc([N+](=O)[O-])c([N+](=O)[O-])cc3[n+]2C)C(C)(C)c2ccccc21	97	nt	nt	nt	nt	nt
Cc1cccc(C)c1NC(=O)C1(N(Cc2ccco2)C(=O)c2ccccn2)CCCC1	99	277*[may fluoresce violet]	106	?	60	nt
Cc1oc2c(c1C(=O)c1ccccc1)C(=O)C(=O)c1ccccc1-2	114	94	137	88	99	84
CCOC(=O)c1ccc(N2CN(C3CCCCC3)CNC2=S)cc1	111	237*[may fluoresce violet]	98	?	31*[may fluoresce violet]	?
Fc1ccc(Nc2nc(-c3ccncc3)nc3ccccc23)cc1	85*	102	106	103	111	101
Cc1noc(C)c1S(=O)(=O)N1CCN(S(=O)(=O)c2ccccc2C#N)CC1	nt	103	93	107	105	96
COC(=O)c1ccc(OC(=O)CS(=O)c2ccccc2[N+](=O)[O-])cc1 (configuration not stated)	98	191*[may fluoresce violet]	220*[may fluoresce violet]	?	69	21
COc1ccc(S(=O)(=O)N2CCC(C(=O)NCCC(=O)NCc3ccccn3)CC2)cc1	104	nt	nt	nt	nt	nt
CCN1C(=O)c2ccc(C(=O)Nc3ccc4c(c3)OCO4)cc2C1=O	102	102	101	111	106	105
SMILES	DSG3 Ab inh	MEP2 TOR yeast	LAP4 TOR yeast	CIT2-GFP yeast	RPL19A-GFP yeast	AGP1 TOR yeast
NS(=O)(=O)c1ccc(N2N=C(c3ccc(Br)cc3)CC2c2ccc(F)cc2)cc1 (configuration not stated)	89	169	63	?	37*[may fluoresce violet]	?
O=C(c1ccc2c(c1)OCO2)N1CCC(Cc2ccccc2)CC1	106	273*[may fluoresce violet]	112	?	26*[may fluoresce violet]	?
O=C(CSc1ncnc2scc(-c3ccccc3)c12)N1CCN(Cc2ccc3c(c2)OCO3)CC1	120	198*[may fluoresce violet]	57	?	30*[may fluoresce violet]	?
CCOc1ccc(-c2nc3scc(-c4cccs4)c3c(=O)[nH]2)cc1	71*	104	105	117	91	113
COc1ccc(N(CC(=O)N2CCCCCC2)S(=O)(=O)c2ccc(OC)c(OC)c2)cc1	108	98	90	106	103	102
O=C(COC(=O)Cn1cnc2ccccc21)Nc1ccc(OC(F)F)cc1	nt	106	108	103	107	108
N=c1c(C(=O)NCCN2CCOCC2)cc2c(=O)n3ccccc3nc2n1Cc1ccc(F)cc1	102	140	80	?	28*[may fluoresce violet]	15
O=c1[nH]cc(COCC(F)CCl)c(=O)[nH]1 (configuration not stated)	72*	95	92	95	96	101
COC(=O)c1ccc(NS(=O)(=O)c2ccc3c(c2)oc(=O)n3C)cc1	92*	100	104	106	96	99
Cc1[nH]c(=O)[nH]c(=S)c1C(=O)Nc1ccc(Cl)c(Cl)c1	97	104	nt	nt	99	nt
CC(=O)Nc1ccc(C(=O)NNC(=O)CCc2ccccc2)cc1	102	250*[may fluoresce violet]	111	?	43*[may fluoresce violet]	25
c1cc(C2OCCO2)cs1	109	nt	nt	nt	nt	nt
CCCCN(C(=O)CC1CCCCC1)c1c(N)n(CCCC)c(=O)[nH]c1=O	107	nt	nt	nt	nt	nt
O=[N+]([O-])c1ccc(OCCCCN2CCc3ccccc3C2)cc1	108	100	100	101	101	101
CS(=O)(=O)c1ccc2nc(NC(=O)c3ccccc3)sc2c1	104	101	92	94	95	99
Cc1cccc(C(=O)NNC(=O)c2cc3cc4ccccc4nc3s2)c1	nt	140	118	102	103	102
CC(=O)c1cccc(NC(=O)CC2CCCC2)c1	97	113	105	98	101	101
Cc1cc(-c2n[nH]c(=S)n2/N=C/C=C/c2ccco2)n[nH]1	108	396*[may fluoresce violet]	82	?	37*[may fluoresce violet]	?
O=C(/C=C/NNC(=O)c1ccccc1)c1ccc([N+](=O)[O-])cc1	96	98	104	92	103	94
C/C(=N\NC(=O)CSc1nc(C)cc(C)n1)c1cccc([N+](=O)[O-])c1	66*	104	93	98	102	100
O=C(/C=C/c1ccc(F)cc1)c1cc(Br)ccc1O	95	109	102	117	106	110
Cc1ccc(C(=O)N/C(=C/c2ccco2)C(=O)N2CCCCC2)cc1	99	87	96	96	96	96
